D2 PAM-1: positively modulates the human D2 dopamine receptor allosterically; HEK293 T-REx D2, calcium flux, EC20 dopamine potentiation; potentiation, % at 10 µM; 0.34% of 340,000 active; AID 485347;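 active = potentiation over 3 SD above the plate norm, cut at about 30% in these data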; also: 0% is about no effect
Target sequence (P14416 whole entry, looked up): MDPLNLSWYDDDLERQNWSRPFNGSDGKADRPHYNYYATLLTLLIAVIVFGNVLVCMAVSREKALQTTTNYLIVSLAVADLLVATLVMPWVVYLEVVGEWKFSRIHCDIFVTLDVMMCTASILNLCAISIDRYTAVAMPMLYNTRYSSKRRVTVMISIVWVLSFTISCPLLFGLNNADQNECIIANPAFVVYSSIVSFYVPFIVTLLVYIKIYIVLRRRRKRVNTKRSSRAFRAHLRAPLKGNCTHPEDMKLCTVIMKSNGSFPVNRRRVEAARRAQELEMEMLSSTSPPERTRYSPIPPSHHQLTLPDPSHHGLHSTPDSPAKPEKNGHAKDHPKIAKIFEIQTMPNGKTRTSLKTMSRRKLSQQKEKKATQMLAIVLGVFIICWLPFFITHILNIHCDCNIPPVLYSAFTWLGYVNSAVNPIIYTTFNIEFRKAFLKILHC
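Using a no-wash calcium dye in inducible, force-coupled HEK293 Trex cells expressing D2, we tracked fluorescence each second for 180 s after compound, then for 180 s after EC20 dopamine to detect augmented signalling.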
D2 ag-1: agonists of human D2 dopamine receptor (beta-arrestin) | 0.084% of 360,000 active | activation, % (test concentration not listed) | DiscoveRx PathHunter D2 beta-arrestin, luminescence, 90 min; 100% = 57 uM dopamine signal; in the data active = activation above about 40%; inconclusive = between about 15% and that limit
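Agonist mode: compounds alone added to overnight-plated D2 PathHunter cells for 90 min at 37 C, with 57 uM final dopamine (EC100) defining full response. Beta-arrestin recruitment detected by chemiluminescent reagent, read after 1 h at ambient temperature.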
D2 antag: antagonists of human D2 dopamine receptor; 2% of 340,000 active; P14416; inhibition, % at 10 µM; HEK293 TREx D2 cells, calcium flux, dopamine EC80; in the data active = inhibition above about 30%; inactive = below that, where a call was filed; also: 0% is about no effect
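Dopamine at EC80 is the agonist stimulus; test compounds precede it by 180 s. Calcium flux read kinetically in a force-coupled, inducible HEK293 T-REx D2 cell line.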
D2 PAM-2: positive allosteric modulators of human D2 dopamine receptor; 0.23% of 360,000 active; P14416; DiscoveRx D2 beta-arrestin cells, luminescence, 90 min; 100% = 57 uM dopamine signal; potentiation, % (no concentration beside the values); in the data active = potentiation above about 50%; inconclusive = mostly about 30% to 49%
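PathHunter beta-arrestin assay in DiscoveRx D2 cells. Compounds were added with an EC20 of dopamine (50 nM final) for 90 min at 37 deg C. Luminescence was read 1 h after detection reagent, with 57 uM dopamine as the EC100 control.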
D2 ag-2: activates the human D2 dopamine receptor; P14416; HEK293 T-REx D2 cells, calcium flux agonist mode; activation, % at 2 µM; 0.53% of 340,000 active; AID 485358;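 active = activation over 3 SD above normal in the single-dose calcium agonist read, cut at about 30% in these data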; also: 0% is about no effect
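Tetracycline-induced HEK293 T-REx cells with force-coupled D2 receptor, plated overnight at 30 C, loaded with no-wash calcium dye. After a 10 s baseline, compound was pin-added and calcium flux read kinetically for 180 s; calcium rises flagged agonists.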
* marks the source's active call; other numbers are inactive results; ? = inconclusive; / = no result given; ! = not confirmed by another sample. A selection: hits, their analogues and other compounds. The true share with any hit is near 2.4%.

SMILES	D2 PAM-1	D2 ag-1	D2 antag	D2 PAM-2	D2 ag-2
COC(=O)CC(=O)CSc1nc2cc(C(=O)NCC(C)C)ccc2c(=O)n1CCc1ccccc1	9	/	/	/	-1
CCOC(=O)CNC(=O)c1sc(NC(=O)/C=C/c2ccccc2)nc1C	-12	0	34*	-4	0
O=C(NCc1cccs1)C1CCCN1C(=O)Nc1ccccc1 (stereo not drawn)	-9	0	5	-14	1
O=c1[nH]c(C2CCN(S(=O)(=O)c3ccccc3C(F)(F)F)CC2)nc2c1nnn2Cc1cccc(F)c1	5	5	43*	-1	0
Cc1ccccc1NC(=O)c1c(O)c2cccc3c2n(c1=O)CCC3	-20	/	47*	/	0
S=C(Nc1ccc(Cl)cc1Cl)N1CCN(c2ccccn2)CC1	1	2	18	-1	8
N/C(=N\OC(=O)c1ccccc1F)c1cccc([N+](=O)[O-])c1	6	66*	6	16	4
Cc1cccc(/C(N)=N/OC(=O)c2ccc(F)cc2)c1	-6	13	2	-19	0
CCN(CC)S(=O)(=O)c1ccc(NC(=O)c2nn(C)c3c2CSc2ccccc2-3)cc1	10	/	/	/	1
NC(=O)C1CCN(Cc2ccc(OCc3ccccc3)cc2)CC1	12	-6	-5	-6	1
CCCN(CCC)CCCNC(=S)Nc1ccc2nc3n(c(=O)c2c1)CCCCC3	-18	2	-3	-22	32*
CCOc1ccccc1NC(=O)COc1cccc2c(=O)n(CCOC)ccc12	6	/	/	/	1
c1ccc(SCCOCCN2CCc3ccccc3C2)cc1	-20	-7	75*	-12	0
CCCn1c2ccccc2c2cnn(CC(=O)N(C)c3ccc(F)cc3)c(=O)c21	11	/	/	/	-3
CN(CCCCN1CCOCC1)Cc1nc(-c2ccc3c(c2)OCO3)no1	-3	-1	2	-12	0
COc1cc(NC(=O)NCCn2nnc3cc(S(=O)(=O)N(C)C)ccc32)cc(OC)c1	1	/	/	/	1
COc1ccc(-n2nnnc2-c2cccc(OC)c2)cc1	-2	-1	36*	12	0
Cc1nc(N2CCN(Cc3ccc4c(c3)OCO4)CC2)c2cc(-c3ccccc3)sc2n1	-11	5	4	-9	1
COc1c(Br)cc(Br)cc1/C=N/NC(=O)c1ccncc1	-20	2	93*	-32	1
N/C(=N\OC(=O)c1ccc([N+](=O)[O-])cc1)c1cccnc1	5	9	-3	29	0
COc1cc(CNc2ccc3[nH]c(=O)[nH]c3c2)cc(Br)c1OCc1ccccc1F	44*!	11	-5	-2	1
CC(=O)Nc1cc(C(=O)NCc2ccc(C)cc2)ccc1Sc1ccc(C)cc1	10	/	/	/	1
Cc1cc(C)nc(Sc2ccc([N+](=O)[O-])cc2[N+](=O)[O-])n1	10	9	-7	70*	0
COc1ccc(/C(N)=N/OC(=O)c2cccc([N+](=O)[O-])c2)cc1	-4	8	13	25	-1
CN(C)CCCNC(=O)/C(=C\c1ccc(-c2cccc([N+](=O)[O-])c2)o1)NC(=O)c1ccccc1	-1	0	37*	-10	1
SMILES	D2 PAM-1	D2 ag-1	D2 antag	D2 PAM-2	D2 ag-2
Cc1ccc(C(=O)NC(=S)N2CCN(c3ccc([N+](=O)[O-])cc3)CC2)cc1	6	3	7	-16	0
CC(C)[C@H](CO)Nc1nc(Nc2ccc(Cl)c(C(=O)O)c2)c2ncn(C(C)C)c2n1	-4	-2	39*	-5	0
CCCCOc1ccc(C(=O)NCCc2sc(-c3cccc(F)c3)nc2C)cc1	-6	/	/	/	1
O=C(Nc1ccccc1C(F)(F)F)N1CCC(N2CCCCC2)CC1	9	-4	-2	-9	1
CCOC(=O)C1CCCN(C(=O)c2cn(CC)c3ccc(S(=O)(=O)N(C)C)cc3c2=O)C1 (stereo not drawn)	-2	-2	35*	0	2
CCOc1ccccc1NC(=O)Cn1c(=O)n(Cc2ccc(OC)cc2)c(=O)c2oc3ccccc3c21	-5	/	/	/	0
N#Cc1c(-c2ccccc2)nc(SCc2cccc(Cl)c2)[nH]c1=O	0	2	30*	1	-1
CCCCCCOc1ccc(-c2nc3ccc(Br)cc3c(=O)o2)cc1	-2	/	/	/	0
CC(=O)c1ccc(NC(=O)Nc2sc3nc4n(c(=O)c3c2C)CCC(C)CC4)cc1 (stereo not drawn)	-4	/	/	/	0
CCN(CC)c1ccc(NC(=O)CN2CCN(S(=O)(=O)c3ccc(C(C)C)cc3)CC2)cc1	-3	/	/	/	1
Cc1cc(=O)n2[nH]c(C)c(-c3ccccc3)c2n1	-16	-4	6	-36	3

Source: PubChem BioAssay
